Data taken from PubChem BioAssay (EPA / NIEHS).
Records with an inconclusive call do not appear. Active and inactive are the calls of the source. How the source made its calls, unless noted: active means hit-call score of the fitted dose curve at least 0.9, where 1 is the maximum; inconclusive means response in the unintended direction; inactive means score below 0.9.

Assays:
[1] = target: human RAR-related Orphan Receptor gamma (RORg), RORC (gene 6097) (UniProt P51449); assay: ATG_RORg_TRANS: Attagene TRANS-FACTORIAL HepG2 Assay for human RAR-related Orphan Receptor gamma (RORg) (AID 2283011)
Sequence of human RAR-related Orphan Receptor gamma (RORg), RORC (gene 6097) (P51449 whole entry, looked up, the tested form may be a part): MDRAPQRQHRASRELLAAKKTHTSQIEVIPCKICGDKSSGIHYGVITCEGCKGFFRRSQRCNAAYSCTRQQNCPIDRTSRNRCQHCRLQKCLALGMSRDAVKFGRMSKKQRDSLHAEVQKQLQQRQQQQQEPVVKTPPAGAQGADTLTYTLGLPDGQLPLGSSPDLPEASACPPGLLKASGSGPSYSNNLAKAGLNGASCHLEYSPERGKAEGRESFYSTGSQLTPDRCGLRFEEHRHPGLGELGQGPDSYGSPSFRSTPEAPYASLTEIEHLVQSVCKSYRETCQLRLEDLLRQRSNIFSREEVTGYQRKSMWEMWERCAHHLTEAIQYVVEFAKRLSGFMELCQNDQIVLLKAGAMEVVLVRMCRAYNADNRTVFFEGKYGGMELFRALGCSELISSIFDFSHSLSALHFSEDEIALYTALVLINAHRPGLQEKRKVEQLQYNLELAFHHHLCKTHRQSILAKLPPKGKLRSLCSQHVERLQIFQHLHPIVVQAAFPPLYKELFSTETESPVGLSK
Method in brief: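 Reporter transcripts from a transfected RORg-GAL4 chimera in HepG2 cells were quantified 24 h after dosing by RT-PCR, 6-FAM labelling, HpaI digestion and capillary electrophoresis; increases over DMSO baseline were fitted.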

[2] = target: human Thyroid Receptor alpha (THRa1), THRA (gene 7067) (UniProt P10827); assay: ATG_THRa1_TRANS: Attagene TRANS-FACTORIAL HepG2 Assay for human Thyroid Receptor alpha (THRa1) (AID 2283014)
Sequence of human Thyroid Receptor alpha (THRa1), THRA (gene 7067) (P10827 whole entry, looked up, the tested form may be a part): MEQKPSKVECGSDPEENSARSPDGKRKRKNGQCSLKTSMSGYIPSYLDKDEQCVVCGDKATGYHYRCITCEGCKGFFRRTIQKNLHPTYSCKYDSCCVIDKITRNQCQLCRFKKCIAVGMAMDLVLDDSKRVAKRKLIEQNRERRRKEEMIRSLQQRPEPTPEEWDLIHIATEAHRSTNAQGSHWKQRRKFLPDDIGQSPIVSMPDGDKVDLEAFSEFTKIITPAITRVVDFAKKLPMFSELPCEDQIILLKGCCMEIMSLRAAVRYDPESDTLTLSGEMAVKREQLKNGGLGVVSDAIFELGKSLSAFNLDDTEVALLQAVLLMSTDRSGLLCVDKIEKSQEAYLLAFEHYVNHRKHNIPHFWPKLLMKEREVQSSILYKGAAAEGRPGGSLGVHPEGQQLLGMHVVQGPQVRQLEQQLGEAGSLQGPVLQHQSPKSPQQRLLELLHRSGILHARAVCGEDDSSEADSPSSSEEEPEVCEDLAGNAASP
Method in brief: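 Transcripts from GAL4-UAS-driven reporters, measured after 24 h compound exposure by RT-PCR plus capillary electrophoresis of 6-FAM-labeled fragments, were fitted for gain of signal relative to DMSO. Cells: transiently transfected HepG2 expressing NR-Gal4 chimeras.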

[3] = target: human Vitamin D Receptor (VDR), VDR (gene 7421) (UniProt P11473); assay: ATG_VDR_TRANS: Attagene TRANS-FACTORIAL HepG2 Assay for human Vitamin D Receptor (VDR) (AID 2283022)
Sequence of human Vitamin D Receptor (VDR), VDR (gene 7421) (P11473 whole entry, looked up, the tested form may be a part): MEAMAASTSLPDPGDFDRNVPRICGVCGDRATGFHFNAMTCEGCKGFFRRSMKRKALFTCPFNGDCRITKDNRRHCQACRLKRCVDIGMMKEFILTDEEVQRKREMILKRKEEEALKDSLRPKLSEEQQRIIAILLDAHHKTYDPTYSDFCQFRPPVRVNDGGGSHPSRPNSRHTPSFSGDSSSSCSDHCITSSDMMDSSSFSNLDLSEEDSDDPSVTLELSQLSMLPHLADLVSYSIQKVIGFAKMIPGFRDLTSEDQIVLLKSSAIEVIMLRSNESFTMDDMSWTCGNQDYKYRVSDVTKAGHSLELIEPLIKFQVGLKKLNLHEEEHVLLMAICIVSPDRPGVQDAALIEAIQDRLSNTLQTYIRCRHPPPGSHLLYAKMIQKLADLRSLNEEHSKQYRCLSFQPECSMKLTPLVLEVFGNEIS
Method in brief: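 Transactivation by an exogenous VDR-Gal4 chimera in transiently transfected HepG2 cells was measured as reporter transcript level 24 hours after chemical treatment. RT-PCR products were analysed by capillary electrophoresis and fitted in the positive direction relative to DMSO.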

[4] = target: Retinoic acid receptor RXR-alpha (Homo sapiens) (UniProt P19793); assay: ATG_RXRa_TRANS: Attagene TRANS-FACTORIAL HepG2 Assay for human Retinoid X Receptor alpha (RXRa) (AID 2283012)
Sequence of Retinoic acid receptor RXR-alpha (Homo sapiens) (P19793 whole entry, looked up, the tested form may be a part): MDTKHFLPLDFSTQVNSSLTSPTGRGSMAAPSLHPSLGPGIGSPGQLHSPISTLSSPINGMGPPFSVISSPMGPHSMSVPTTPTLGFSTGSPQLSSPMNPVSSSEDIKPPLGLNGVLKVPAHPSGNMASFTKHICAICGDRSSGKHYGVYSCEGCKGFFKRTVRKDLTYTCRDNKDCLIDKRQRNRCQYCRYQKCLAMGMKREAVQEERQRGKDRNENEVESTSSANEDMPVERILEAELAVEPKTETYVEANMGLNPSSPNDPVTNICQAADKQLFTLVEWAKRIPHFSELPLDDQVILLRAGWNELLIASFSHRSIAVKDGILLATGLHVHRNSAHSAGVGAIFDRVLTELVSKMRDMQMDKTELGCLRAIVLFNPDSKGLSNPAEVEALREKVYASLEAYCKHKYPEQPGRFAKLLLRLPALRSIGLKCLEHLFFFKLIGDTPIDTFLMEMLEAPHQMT
Method in brief: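 HepG2 cells transiently transfected with multiplexed GAL4-UAS reporter units and chimeric NR-GAL4 fusions, dosed 24 h. Reporter mRNA measured by RT-PCR, FAM labelling, HpaI digestion and capillary electrophoresis; gain-of-signal fitted relative to DMSO baseline.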

[5] = target: human Retinoid X Receptor beta (RXRb), RXRB (gene 6257) (UniProt P28702); assay: ATG_RXRb_TRANS: Attagene TRANS-FACTORIAL HepG2 Assay for human Retinoid X Receptor beta (RXRb) (AID 2283013)
Sequence of human Retinoid X Receptor beta (RXRb), RXRB (gene 6257) (P28702 whole entry, looked up, the tested form may be a part): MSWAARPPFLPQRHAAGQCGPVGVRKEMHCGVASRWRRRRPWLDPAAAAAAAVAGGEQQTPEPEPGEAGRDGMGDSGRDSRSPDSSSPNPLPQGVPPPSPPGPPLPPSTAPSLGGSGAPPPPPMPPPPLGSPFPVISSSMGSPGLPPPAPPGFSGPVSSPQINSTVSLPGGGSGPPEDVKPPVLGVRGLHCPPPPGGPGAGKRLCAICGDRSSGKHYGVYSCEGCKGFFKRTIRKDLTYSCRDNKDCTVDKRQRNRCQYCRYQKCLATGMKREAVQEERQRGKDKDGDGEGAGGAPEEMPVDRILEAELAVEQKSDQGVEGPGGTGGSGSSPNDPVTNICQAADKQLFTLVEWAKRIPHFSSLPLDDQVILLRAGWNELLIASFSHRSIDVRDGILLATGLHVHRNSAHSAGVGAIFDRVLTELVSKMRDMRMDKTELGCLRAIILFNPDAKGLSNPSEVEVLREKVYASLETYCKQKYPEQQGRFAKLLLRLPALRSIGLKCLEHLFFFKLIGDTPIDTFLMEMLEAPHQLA
Method in brief: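 HepG2 cells transiently transfected with multiplexed reporter units driven by GAL4-UAS and exogenous chimeric NR-Gal4 proteins; treated 24 h. Reporter mRNA measured by RT-PCR, 6-FAM labelling and capillary electrophoresis; gain-of-signal fitted versus DMSO baseline.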

[6] = read-out: E-selectin (Homo sapiens) (UniProt P16581); assay: BSK_3C_Eselectin: BioMAP Diversity Plus: 3C Assay for Eselectin Biomarker Activity (AID 2283015; active means hit-call score of the fitted dose curve at least 0.9, where 1 is the maximum; inactive means score below 0.9;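 further: cell surface E-selectin protein quantified by ELISA 24 h after dosing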); conditions: primary human endothelial cells (HUVEC); actives raise or lower the signal
Method in brief: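 E-selectin ELISA readout, fitted bidirectionally relative to DMSO, taken 24 h post-dosing in HUVEC cultures of the 3C system. Overt cytotoxicity tracked with sulforhodamine B staining of parallel wells.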

[7] = read-out: Interleukin-1 alpha (IL1a), IL1A (gene 3552); assay: BSK_BE3C_IL1a: BioMAP Diversity Plus: BE3C Assay for Interleukin-1 alpha (IL1a) Biomarker Activity (AID 2283016; active means hit-call score of the fitted dose curve at least 0.9, where 1 is the maximum; inactive means score below 0.9); conditions: primary human bronchial epithelial cells; actives raise or lower the signal
Method in brief: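 Human primary bronchial epithelial cells (BE3C system) were dosed with compound and IL-1a measured by ELISA 24 h later. Activity was fitted bidirectionally against DMSO baseline; cytotoxicity was tracked in parallel cultures by SRB total-protein staining.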

[8] = read-out: Monocyte Chemoattractant Protein-1 (MCP1), CCL2 (gene 6347); assay: BSK_3C_MCP1: BioMAP Diversity Plus: 3C Assay for Monocyte Chemoattractant Protein-1 (MCP1) Biomarker Activity (AID 2283017; active means hit-call score of the fitted dose curve at least 0.9, where 1 is the maximum; inactive means score below 0.9); conditions: primary human endothelial cells (HUVEC); actives raise or lower the signal
Method in brief: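 MCP-1 was measured by ELISA 24 h after dosing in primary HUVEC 3C cultures and fitted in both directions relative to DMSO; cytotoxicity was checked by SRB total-protein staining in parallel wells.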

[9] = read-out: Monocyte Chemoattractant Protein-1 (MCP1), CCL2 (gene 6347); assay: BSK_4H_MCP1: BioMAP Diversity Plus: 4H Assay for Monocyte Chemoattractant Protein-1 (MCP1) Biomarker Activity (AID 2283018; active means hit-call score of the fitted dose curve at least 0.9, where 1 is the maximum; inactive means score below 0.9); conditions: primary human endothelial cells (HUVEC); actives raise or lower the signal
Method in brief: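 Human umbilical vein endothelial cells (4H system) dosed with chemical; MCP-1 measured by ELISA 24 h after dosing. Bidirectional curve fitting against DMSO negative control as baseline; parallel SRB total-protein staining tracks overt cytotoxicity.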

[10] = read-out: Human Leukocyte Antigen - DR isotype (HLADR), HLA-DRA (gene 3122); assay: BSK_3C_HLADR: BioMAP Diversity Plus: 3C Assay for Human Leukocyte Antigen - DR isotype (HLADR) Biomarker Activity (AID 2283019; active means hit-call score of the fitted dose curve at least 0.9, where 1 is the maximum; inactive means score below 0.9;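 further: ELISA of cell-surface HLA-DR on HUVEC 24 h after dosing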); conditions: primary human endothelial cells (HUVEC); actives raise or lower the signal
Method in brief: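 Bidirectional fitting against DMSO was applied to the HLA-DR ELISA signal from human umbilical vein endothelial cells, 24 h post-dose. Cytotoxicity came from parallel SRB total-protein staining; 3C proliferation was counted by SRB at 48 h.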

[11] = read-out: Interleukin-8 (IL8), CXCL8 (gene 3576); assay: BSK_3C_IL8: BioMAP Diversity Plus: 3C Assay for Interleukin-8 (IL8) Biomarker Activity (AID 2283020; active means hit-call score of the fitted dose curve at least 0.9, where 1 is the maximum; inactive means score below 0.9); conditions: primary human endothelial cells (HUVEC); actives raise or lower the signal
Method in brief: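 Primary human umbilical vein endothelial cells (3C system) were exposed to test chemical for 24 h, then IL-8 was quantified by ELISA. Responses were fitted bidirectionally against DMSO vehicle as baseline.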

[12] = read-out: Monokine induced gamma interferon (MIG), CXCL9 (gene 4283); assay: BSK_3C_MIG: BioMAP Diversity Plus: 3C Assay for Monokine induced gamma interferon (MIG) Biomarker Activity (AID 2283021; active means hit-call score of the fitted dose curve at least 0.9, where 1 is the maximum; inactive means score below 0.9); conditions: primary human endothelial cells (HUVEC); actives raise or lower the signal
Method in brief: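 Primary human umbilical vein endothelial cells in the 3C system were exposed to chemical for 24 h, after which MIG was quantified by ELISA. Activity was fitted bidirectionally against DMSO as negative control and baseline.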

[13] = BSK_3C_SRB: Viability Assessment in the BioMAP Diversity Plus: 3C Assay (AID 2283023; active means hit-call score of the fitted dose curve at least 0.9, where 1 is the maximum; inactive means score below 0.9;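 further: fitted both ways against DMSO so a hit may be signal rise or drop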); conditions: primary human endothelial cells (HUVEC)
Method in brief: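 Cytotoxicity readout in parallel HUVEC 3C cultures: after 24 h compound exposure, cells fixed with 10% TCA, stained with 0.1% SRB and read at 560 nm. Gain or loss relative to DMSO fitted.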

[14] = read-out: Matrix Metallopeptidase 1 (MMP1), MMP1 (gene 4312); assay: BSK_BE3C_MMP1: BioMAP Diversity Plus: BE3C Assay for Matrix Metallopeptidase 1 (MMP1) Biomarker Activity (AID 2283024; active means hit-call score of the fitted dose curve at least 0.9, where 1 is the maximum; inactive means score below 0.9); conditions: primary human bronchial epithelial cells; actives raise or lower the signal
Method in brief: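 Primary human bronchial epithelial cells were dosed with test chemicals, and MMP1 levels were measured by ELISA 24 h later. Data were fitted bidirectionally against DMSO as the negative control and activity baseline.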

[15] = BSK_3C_Vis: BioMAP Diversity Plus: 3C Assay for Morphology Visualization (AID 2283025; active means hit-call score of the fitted dose curve at least 0.9, where 1 is the maximum; inactive means score below 0.9;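 further: fitted both ways so gain or loss versus DMSO counts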); conditions: primary human endothelial cells (HUVEC)
Method in brief: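 Human umbilical vein endothelial cells in the 3C system were imaged by light microscopy 24 h after chemical dosing to record cell morphology. Activity was fitted bidirectionally against DMSO as negative control and baseline; the endpoint serves as a background control.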

[16] = read-out: Pselectin, SELP (gene 6403); assay: BSK_4H_Pselectin: BioMAP Diversity Plus: 4H Assay for Pselectin Biomarker Activity (AID 2283026; active means hit-call score of the fitted dose curve at least 0.9, where 1 is the maximum; inactive means score below 0.9); conditions: primary human endothelial cells (HUVEC); actives raise or lower the signal
Method in brief: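 Primary human umbilical vein endothelial cells were exposed to test chemical for 24 h, then cell-surface P-selectin was quantified by ELISA. Activity was fitted bidirectionally against DMSO as negative control and baseline.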

[17] = BSK_4H_SRB: Viability Assessment in the BioMAP Diversity Plus: 4H Assay (AID 2283027; active means hit-call score of the fitted dose curve at least 0.9, where 1 is the maximum; inactive means score below 0.9;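 further: cells exposed to compound for 24 h before staining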); conditions: primary human endothelial cells (HUVEC)
Method in brief: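 Human umbilical vein endothelial cells were dosed with chemical and, after 24 h, fixed with 10% TCA, stained with 0.1% sulforhodamine B, and read at 560 nm to give total protein as a cytotoxicity measure. Bidirectional fitting relative to DMSO control.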

[18] = read-out: Urokinase-type plasminogen activator receptor (uPAR), PLAUR (gene 5329); assay: BSK_4H_uPAR: BioMAP Diversity Plus: 4H Assay for Urokinase-type plasminogen activator receptor (uPAR) Biomarker Activity (AID 2283030; active means hit-call score of the fitted dose curve at least 0.9, where 1 is the maximum; inactive means score below 0.9); conditions: primary human endothelial cells (HUVEC); actives raise or lower the signal
Method in brief: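 uPAR level read by ELISA on HUVEC cultures (BioMAP 4H) 24 h post-dosing, analyzed for gain or loss relative to DMSO. Parallel SRB staining assessed overt cytotoxicity.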

[19] = read-out: Vascular endothelial growth factor receptor 2 (Homo sapiens) (UniProt P35968); assay: BSK_4H_VEGFRII: BioMAP Diversity Plus: 4H Assay for Vascular endothelial growth factor receptor 2 (VEGFR2) Biomarker Activity (AID 2283031; active means hit-call score of the fitted dose curve at least 0.9, where 1 is the maximum; inactive means score below 0.9); conditions: primary human endothelial cells (HUVEC); actives raise or lower the signal
Method in brief: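 Measured by ELISA after 24 h of compound treatment: VEGFR2 on primary human umbilical vein endothelial cells, fitted in both directions relative to DMSO. Parallel cultures received SRB staining (560 nm) for overt cytotoxicity.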

[20] = read-out: Human Leukocyte Antigen - DR isotype (HLADR), HLA-DRA (gene 3122); assay: BSK_BE3C_HLADR: BioMAP Diversity Plus: BE3C Assay for Human Leukocyte Antigen - DR isotype (HLADR) Biomarker Activity (AID 2283032; active means hit-call score of the fitted dose curve at least 0.9, where 1 is the maximum; inactive means score below 0.9); conditions: primary human bronchial epithelial cells; actives raise or lower the signal
Method in brief: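 Human primary bronchial epithelial cells in the BE3C system were exposed to chemicals for 24 h, after which HLA-DR levels were quantified by ELISA. Activity was fitted bidirectionally, gain or loss of signal, against DMSO as negative control and baseline.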

Measured: AC50

Sequence of E-selectin (Homo sapiens) (P16581 whole entry, looked up): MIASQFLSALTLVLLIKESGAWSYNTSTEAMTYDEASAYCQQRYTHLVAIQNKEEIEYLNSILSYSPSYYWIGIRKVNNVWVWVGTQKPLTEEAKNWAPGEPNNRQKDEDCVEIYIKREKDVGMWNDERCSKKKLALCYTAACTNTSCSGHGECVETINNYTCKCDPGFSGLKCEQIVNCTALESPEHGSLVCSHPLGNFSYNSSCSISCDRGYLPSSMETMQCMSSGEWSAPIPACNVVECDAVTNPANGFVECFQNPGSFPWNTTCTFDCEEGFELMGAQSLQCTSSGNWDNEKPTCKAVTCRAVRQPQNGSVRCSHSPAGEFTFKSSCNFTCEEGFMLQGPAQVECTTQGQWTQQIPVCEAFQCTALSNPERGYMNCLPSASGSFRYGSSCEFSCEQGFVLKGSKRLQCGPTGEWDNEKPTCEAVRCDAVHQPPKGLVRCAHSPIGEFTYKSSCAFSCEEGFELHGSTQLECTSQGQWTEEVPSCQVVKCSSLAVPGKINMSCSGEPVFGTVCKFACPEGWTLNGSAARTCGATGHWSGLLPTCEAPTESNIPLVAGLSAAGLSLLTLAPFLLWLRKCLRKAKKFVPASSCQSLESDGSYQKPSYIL

O=S(=O)(O)c1ccccc1C=Cc1ccc(-c2ccc(C=Cc3ccccc3S(=O)(=O)O)cc2)cc1
inactive: [1] | [2] | [3]

COc1ccc(C(Cl)=C(c2ccc(OC)cc2)c2ccc(OC)cc2)cc1
inactive: [1] | [4] | [3]

CC(C)CCCC(C)CC=O (stereo not drawn)
inactive: [1] | [5] | [2]

C=CC(=O)NC(C)(C)CS(=O)(=O)O
inactive: [1] | [5] | [2]

[Cl][In]([Cl])[Cl]
inactive: [1] | [2]

O=C1C(N(CO)C(=O)NCO)N(CO)C(=O)N1CO (stereo not drawn)
inactive: [1] | [5]

CC(C)=CCC/C(C)=C\C#N
inactive: [1] | [5] | [3]

Cc1cc(C)c(C)c(C)c1
inactive: [1] | [5] | [2] | [3]

COCCCOCCCOC
inactive: [1] | [5]

CCCc1ccc(OC)cc1
inactive: [1] | [5]

CCCCNc1ccc(NCCCC)c2c1C(=O)c1ccccc1C2=O
active: [9] 0.00419 µM | [14] 6.81 µM | [20] 5 µM
not listed: [3] | [4] | [5]
inactive: all other assays above

O=C1C=CC(=O)O1
inactive: [1] | [5] | [2]

CCN(CC#N)c1cccc(C)c1
inactive: [1] | [5] | [3]

CCCOCCOCCOCCO
inactive: [1] | [5] | [3]

CCN(CC)c1ccc(C(=O)c2ccccc2C(=O)O)c(O)c1
inactive: [1] | [2]

Nc1ccc2cc3ccccc3cc2c1
inactive: [1] | [4] | [3]

CCCCCc1ccc(Cl)cc1
inactive: [1] | [5] | [3]

CCCCCCC1(C)CCC(=O)O1 (stereo not drawn)
inactive: [1] | [5] | [3]

Cc1ccc(C2OC[C@@H]3OC(c4ccc(C)cc4)O[C@H]([C@H](O)CO)[C@@H]3O2)cc1 (stereo partly drawn)
inactive: [1] | [5] | [2] | [3]

C1=Cc2ccccc2C1
inactive: [1] | [5] | [2] | [3]

NC(=O)OCC(COC(N)=O)c1ccccc1
inactive: [1] | [2]

CCOC(=O)c1ccc(N(C)C)cc1
inactive: [1] | [5] | [3]

O=c1[nH]c(=O)c2[nH]c(=O)[nH]c2[nH]1
inactive: [1] | [2]

CC[C@H]1OC(=O)[C@H](C)[C@@H](O[C@H]2C[C@@](C)(OC)[C@@H](O)[C@H](C)O2)[C@H](C)[C@@H](O[C@@H]2O[C@H](C)C[C@H](N(C)C)[C@H]2O)[C@](C)(O)C[C@@H](C)C(=NOCOCCOC)[C@H](C)[C@@H](O)[C@]1(C)O
inactive: [1] | [5] | [3]

CC(=O)[C@H]1[C@H](C#N)C[C@H]2[C@@H]3CC=C4C[C@@H](O)CC[C@]4(C)[C@H]3CC[C@@]21C
inactive: [1] | [2] | [3]

OC1CCCC1
inactive: [1] | [2] | [3]
